Assay [1] addresses Tyrosine-protein kinase Fer (Homo sapiens) (UniProt P16591). The settings on record: at 1 µM.
Assay [2] deals with Tyrosine-protein kinase Fes/Fps (Homo sapiens) (UniProt P07332). The settings on record: at 0.1 µM.
Assay [3] has the same target. Conditions: at 1 µM.
Assay [4] addresses Fibroblast growth factor receptor 1 (Homo sapiens) (UniProt P11362). Conditions: at 0.1 µM.
For assay [5] the target is unchanged. Conditions: at 1 µM.
Assay [6] addresses Fibroblast growth factor receptor 2 (Homo sapiens) (UniProt P21802). Conditions: at 0.1 µM.
For assay [7] the target is unchanged. Conditions: at 1 µM.
Assay [8] addresses Fibroblast growth factor receptor 3 (Homo sapiens) (UniProt P22607). Conditions: at 0.1 µM.
The target is the same in assay [9]. Conditions: at 1 µM.
The target of assay [10] is Fibroblast growth factor receptor 4 (Homo sapiens) (UniProt P22455). Conditions: at 0.1 µM.
Assay [11] has the same target. Conditions: at 1 µM.
Assay [12] deals with Tyrosine-protein kinase Fgr (Homo sapiens) (UniProt P09769). The settings on record: at 0.1 µM.
For assay [13] the target is unchanged. Conditions: at 1 µM.
Assay [14] addresses Vascular endothelial growth factor receptor 1 (Homo sapiens) (UniProt P17948). The settings on record: at 0.1 µM.
For assay [15] the target is unchanged. Conditions: at 1 µM.
For assay [16], the target named is Receptor-type tyrosine-protein kinase FLT3 (Homo sapiens) (UniProt P36888). The settings on record: at 0.1 µM.
For assay [17] the target is unchanged. The settings on record: at 1 µM.
Assay [18] concerns T1, Receptor-type tyrosine-protein kinase FLT3 (Homo sapiens), P36888 [D835Y].
T1 sequence (whole entry): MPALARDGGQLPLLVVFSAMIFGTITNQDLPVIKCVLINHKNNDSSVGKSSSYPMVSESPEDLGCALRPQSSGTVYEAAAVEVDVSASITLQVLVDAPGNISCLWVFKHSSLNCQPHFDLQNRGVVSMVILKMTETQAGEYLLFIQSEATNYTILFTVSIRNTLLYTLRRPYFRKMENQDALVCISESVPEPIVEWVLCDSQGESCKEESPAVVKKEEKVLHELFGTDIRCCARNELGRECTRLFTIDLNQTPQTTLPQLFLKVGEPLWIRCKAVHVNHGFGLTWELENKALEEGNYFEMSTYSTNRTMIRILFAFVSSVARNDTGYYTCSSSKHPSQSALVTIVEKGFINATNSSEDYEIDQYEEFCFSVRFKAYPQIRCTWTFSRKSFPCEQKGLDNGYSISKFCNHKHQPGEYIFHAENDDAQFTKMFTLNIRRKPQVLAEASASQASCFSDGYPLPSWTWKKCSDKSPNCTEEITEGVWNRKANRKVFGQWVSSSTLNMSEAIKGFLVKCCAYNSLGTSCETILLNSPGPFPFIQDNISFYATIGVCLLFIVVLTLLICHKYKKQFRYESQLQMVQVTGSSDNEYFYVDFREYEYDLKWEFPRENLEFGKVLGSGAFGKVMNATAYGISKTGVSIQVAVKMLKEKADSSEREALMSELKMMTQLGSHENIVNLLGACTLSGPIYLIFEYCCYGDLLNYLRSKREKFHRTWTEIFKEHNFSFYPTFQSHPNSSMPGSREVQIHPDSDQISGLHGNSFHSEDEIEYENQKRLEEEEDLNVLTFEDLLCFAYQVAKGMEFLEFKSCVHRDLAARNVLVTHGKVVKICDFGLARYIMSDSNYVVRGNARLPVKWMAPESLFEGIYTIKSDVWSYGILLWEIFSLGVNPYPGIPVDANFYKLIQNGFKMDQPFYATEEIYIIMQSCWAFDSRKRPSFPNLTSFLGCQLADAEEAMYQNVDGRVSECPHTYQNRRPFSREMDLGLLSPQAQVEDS
Conditions: at 0.1 µM.

The target of assay [19] is Non-receptor tyrosine-protein kinase TYK2 (Homo sapiens) (UniProt P29597). Conditions: at 1 µM.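 Further: values are mean percent inhibition of TYK2 kinase.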
Sequence of Non-receptor tyrosine-protein kinase TYK2 (Homo sapiens) (P29597 whole entry): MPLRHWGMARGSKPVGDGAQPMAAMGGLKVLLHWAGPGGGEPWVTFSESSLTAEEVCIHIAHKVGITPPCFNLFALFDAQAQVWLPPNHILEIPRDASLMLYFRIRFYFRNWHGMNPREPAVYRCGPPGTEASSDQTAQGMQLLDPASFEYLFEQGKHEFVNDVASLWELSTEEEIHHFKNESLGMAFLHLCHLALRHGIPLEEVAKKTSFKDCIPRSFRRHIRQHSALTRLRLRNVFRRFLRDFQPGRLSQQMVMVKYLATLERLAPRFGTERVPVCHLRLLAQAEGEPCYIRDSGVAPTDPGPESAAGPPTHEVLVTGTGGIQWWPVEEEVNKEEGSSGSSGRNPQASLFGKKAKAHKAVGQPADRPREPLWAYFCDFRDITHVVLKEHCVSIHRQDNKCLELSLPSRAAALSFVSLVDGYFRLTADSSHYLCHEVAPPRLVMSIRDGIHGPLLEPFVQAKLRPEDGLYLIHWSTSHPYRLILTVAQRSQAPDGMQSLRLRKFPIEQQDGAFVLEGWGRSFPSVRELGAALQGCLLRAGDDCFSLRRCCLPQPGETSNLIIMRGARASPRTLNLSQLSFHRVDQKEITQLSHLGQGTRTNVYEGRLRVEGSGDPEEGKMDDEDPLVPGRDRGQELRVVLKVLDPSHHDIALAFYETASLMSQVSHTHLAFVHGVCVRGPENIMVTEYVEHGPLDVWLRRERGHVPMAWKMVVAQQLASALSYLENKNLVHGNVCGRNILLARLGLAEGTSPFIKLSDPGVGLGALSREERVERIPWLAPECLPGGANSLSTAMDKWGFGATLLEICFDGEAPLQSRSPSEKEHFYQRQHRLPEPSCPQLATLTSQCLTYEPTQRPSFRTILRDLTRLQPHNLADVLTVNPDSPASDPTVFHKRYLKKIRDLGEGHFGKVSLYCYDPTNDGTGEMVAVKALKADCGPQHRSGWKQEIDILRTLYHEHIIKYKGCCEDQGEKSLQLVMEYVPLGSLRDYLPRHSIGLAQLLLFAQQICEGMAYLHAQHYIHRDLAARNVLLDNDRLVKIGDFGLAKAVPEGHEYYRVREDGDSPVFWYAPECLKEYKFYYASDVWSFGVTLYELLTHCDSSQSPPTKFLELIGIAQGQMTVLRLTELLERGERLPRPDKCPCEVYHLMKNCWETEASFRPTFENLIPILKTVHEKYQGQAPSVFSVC
In assay [20] the target is T2, Tyrosine-protein kinase receptor TYRO3 (Homo sapiens) (UniProt Q06418).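 Further: reported percentages are averaged inhibition values of TYRO3 kinase activity.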
T2 sequence (whole entry): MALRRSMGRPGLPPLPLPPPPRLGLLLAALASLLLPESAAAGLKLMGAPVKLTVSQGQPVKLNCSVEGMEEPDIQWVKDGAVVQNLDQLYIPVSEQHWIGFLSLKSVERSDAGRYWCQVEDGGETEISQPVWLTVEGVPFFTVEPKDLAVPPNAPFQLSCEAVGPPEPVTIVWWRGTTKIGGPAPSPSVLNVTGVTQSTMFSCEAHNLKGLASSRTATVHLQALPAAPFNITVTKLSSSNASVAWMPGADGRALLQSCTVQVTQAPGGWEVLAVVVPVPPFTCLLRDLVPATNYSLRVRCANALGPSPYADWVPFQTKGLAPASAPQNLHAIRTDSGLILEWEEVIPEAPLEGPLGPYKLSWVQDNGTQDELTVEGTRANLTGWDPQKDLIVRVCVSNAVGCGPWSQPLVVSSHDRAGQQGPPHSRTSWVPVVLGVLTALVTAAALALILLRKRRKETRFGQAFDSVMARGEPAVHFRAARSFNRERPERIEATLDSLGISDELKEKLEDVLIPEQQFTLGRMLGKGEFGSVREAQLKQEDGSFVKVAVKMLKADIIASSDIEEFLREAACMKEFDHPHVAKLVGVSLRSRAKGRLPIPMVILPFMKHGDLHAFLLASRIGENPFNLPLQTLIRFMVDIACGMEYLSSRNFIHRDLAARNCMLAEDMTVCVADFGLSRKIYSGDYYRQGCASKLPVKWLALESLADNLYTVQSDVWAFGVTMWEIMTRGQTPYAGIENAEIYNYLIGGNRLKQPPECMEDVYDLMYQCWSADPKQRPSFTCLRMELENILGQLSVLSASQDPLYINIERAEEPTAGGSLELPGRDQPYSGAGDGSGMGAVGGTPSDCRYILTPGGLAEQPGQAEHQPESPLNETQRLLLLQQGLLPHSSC
The settings on record: at 0.1 µM.

We go through 6 molecules from ChEMBL document CHEMBL1961873, “Compounds: GSK PKIS; Assays: Nanosyn kinase panel” (2012).

The term inhibition denotes the change of the read-out against control, counted positive when it falls.

SMILES strings stand for the structures.

Sequence of Tyrosine-protein kinase Fes/Fps (Homo sapiens) (P07332 whole entry): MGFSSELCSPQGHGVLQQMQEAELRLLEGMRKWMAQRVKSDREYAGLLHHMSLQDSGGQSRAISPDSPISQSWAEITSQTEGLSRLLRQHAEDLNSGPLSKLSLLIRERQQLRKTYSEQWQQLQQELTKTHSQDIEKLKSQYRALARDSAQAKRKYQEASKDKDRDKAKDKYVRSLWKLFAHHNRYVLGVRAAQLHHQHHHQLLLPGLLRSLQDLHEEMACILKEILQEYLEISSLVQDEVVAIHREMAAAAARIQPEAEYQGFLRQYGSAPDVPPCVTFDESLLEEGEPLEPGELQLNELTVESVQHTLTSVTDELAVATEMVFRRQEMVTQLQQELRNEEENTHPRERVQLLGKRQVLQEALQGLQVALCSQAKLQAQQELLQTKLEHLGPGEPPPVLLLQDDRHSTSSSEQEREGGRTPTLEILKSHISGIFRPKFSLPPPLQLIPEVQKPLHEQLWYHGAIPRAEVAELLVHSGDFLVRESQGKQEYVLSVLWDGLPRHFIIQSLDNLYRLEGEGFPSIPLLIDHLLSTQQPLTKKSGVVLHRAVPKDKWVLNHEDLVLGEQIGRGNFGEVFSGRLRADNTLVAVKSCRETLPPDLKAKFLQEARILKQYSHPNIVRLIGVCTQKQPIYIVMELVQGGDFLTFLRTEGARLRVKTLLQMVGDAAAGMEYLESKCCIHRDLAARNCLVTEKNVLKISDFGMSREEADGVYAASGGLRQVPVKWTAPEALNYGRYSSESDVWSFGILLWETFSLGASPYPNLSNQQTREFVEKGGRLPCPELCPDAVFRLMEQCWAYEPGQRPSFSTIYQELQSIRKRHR
Sequence of Fibroblast growth factor receptor 2 (Homo sapiens) (P21802 22-821 limits assumed): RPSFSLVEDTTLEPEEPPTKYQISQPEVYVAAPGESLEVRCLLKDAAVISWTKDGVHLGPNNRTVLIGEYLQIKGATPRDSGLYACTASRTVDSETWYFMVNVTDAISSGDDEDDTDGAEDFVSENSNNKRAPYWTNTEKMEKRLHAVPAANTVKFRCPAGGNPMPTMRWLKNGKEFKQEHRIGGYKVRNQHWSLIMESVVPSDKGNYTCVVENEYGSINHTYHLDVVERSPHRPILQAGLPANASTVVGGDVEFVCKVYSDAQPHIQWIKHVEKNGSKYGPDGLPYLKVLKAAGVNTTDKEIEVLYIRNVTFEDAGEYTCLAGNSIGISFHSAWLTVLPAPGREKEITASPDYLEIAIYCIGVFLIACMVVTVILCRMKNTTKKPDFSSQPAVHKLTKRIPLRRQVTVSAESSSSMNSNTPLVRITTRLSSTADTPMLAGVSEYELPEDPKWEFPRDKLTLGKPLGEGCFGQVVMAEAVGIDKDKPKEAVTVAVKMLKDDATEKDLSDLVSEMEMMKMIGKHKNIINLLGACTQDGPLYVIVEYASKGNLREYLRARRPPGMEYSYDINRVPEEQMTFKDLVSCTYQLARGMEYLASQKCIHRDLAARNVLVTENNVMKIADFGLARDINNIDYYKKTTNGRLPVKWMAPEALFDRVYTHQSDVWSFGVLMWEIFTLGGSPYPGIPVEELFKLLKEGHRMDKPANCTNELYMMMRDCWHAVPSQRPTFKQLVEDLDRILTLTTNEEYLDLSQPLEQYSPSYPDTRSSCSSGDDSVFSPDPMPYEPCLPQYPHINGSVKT
Sequence of Tyrosine-protein kinase Fer (Homo sapiens) (P16591 whole entry, looked up): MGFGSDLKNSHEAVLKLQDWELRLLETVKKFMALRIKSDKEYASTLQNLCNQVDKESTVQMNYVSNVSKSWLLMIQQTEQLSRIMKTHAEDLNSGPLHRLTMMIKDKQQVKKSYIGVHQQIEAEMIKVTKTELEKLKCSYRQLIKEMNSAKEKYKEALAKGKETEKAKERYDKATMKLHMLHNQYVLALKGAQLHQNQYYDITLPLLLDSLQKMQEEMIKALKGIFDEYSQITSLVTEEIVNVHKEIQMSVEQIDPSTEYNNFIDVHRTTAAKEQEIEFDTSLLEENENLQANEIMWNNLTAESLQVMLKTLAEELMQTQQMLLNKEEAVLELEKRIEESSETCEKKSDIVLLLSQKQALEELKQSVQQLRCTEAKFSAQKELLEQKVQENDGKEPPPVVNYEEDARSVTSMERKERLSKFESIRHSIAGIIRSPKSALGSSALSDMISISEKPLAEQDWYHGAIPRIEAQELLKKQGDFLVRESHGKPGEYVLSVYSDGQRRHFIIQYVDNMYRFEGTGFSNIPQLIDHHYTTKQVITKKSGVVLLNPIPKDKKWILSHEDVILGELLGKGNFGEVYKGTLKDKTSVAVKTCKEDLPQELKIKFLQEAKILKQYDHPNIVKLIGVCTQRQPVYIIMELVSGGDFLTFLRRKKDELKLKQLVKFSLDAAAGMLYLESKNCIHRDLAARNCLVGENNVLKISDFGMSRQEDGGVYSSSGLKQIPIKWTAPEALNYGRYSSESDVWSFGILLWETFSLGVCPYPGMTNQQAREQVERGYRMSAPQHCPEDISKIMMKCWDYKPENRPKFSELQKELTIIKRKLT
Sequence of Vascular endothelial growth factor receptor 1 (Homo sapiens) (P17948 whole entry): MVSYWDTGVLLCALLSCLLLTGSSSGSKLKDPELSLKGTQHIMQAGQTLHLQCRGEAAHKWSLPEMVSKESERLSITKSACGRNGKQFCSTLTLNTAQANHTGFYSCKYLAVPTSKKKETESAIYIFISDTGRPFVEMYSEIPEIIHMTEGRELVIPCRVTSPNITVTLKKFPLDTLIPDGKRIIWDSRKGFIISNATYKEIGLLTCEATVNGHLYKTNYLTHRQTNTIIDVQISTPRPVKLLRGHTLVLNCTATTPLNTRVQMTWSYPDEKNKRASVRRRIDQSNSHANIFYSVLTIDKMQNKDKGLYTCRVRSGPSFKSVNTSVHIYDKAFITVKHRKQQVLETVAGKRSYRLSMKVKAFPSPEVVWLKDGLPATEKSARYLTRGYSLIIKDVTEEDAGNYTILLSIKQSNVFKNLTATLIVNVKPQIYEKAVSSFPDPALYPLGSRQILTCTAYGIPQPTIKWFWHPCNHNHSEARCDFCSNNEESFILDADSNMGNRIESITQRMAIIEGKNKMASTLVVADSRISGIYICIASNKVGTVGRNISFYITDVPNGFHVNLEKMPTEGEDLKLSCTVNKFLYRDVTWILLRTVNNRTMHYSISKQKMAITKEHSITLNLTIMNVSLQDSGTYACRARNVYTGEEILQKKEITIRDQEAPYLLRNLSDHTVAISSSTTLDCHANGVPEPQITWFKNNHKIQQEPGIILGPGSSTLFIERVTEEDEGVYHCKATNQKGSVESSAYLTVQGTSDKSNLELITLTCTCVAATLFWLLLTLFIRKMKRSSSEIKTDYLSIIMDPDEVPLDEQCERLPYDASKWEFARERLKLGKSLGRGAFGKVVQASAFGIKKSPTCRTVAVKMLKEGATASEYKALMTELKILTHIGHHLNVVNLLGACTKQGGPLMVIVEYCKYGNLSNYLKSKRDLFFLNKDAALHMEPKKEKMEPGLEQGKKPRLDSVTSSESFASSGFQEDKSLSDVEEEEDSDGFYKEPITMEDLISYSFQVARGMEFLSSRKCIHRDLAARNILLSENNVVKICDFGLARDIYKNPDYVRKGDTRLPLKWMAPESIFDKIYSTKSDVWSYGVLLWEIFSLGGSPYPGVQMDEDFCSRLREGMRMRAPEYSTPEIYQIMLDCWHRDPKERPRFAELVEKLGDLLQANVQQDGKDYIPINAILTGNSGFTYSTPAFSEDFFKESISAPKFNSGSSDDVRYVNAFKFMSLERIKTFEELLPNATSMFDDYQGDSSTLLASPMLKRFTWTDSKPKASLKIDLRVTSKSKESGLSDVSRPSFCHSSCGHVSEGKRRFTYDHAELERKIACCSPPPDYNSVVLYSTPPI

As for `COC(=O)Nc1nc2cc(Oc3cccc(NC(=O)Nc4cc(C(F)(F)F)ccc4F)c3)ccc2[nH]1`, the inhibition in assay [1] is 1.61%; in [2], -0.51%; in assay [3], 0.56%; in assay [4], -2.84%; in assay [5], 0%; in assay [6], -1.71%. The inhibition in [7] is 2.62%; in [8], 0.57%; in assay [9], 1.54%; in assay [10], -1.4%; in [11] it was 0.74%; in assay [12] it was 1.17%. Besides, the inhibition is 3.3% in [13]; 2.97% in assay [14]; 25.7% in [15]; -3.12% in assay [16]; 3.93% in [17]; 1.62% in assay [18]. Also, the values for the inhibition in assay [19] and in assay [20] were 1.94% and -1.36%, respectively.
`COc1ccc(-c2coc3ncnc(N)c23)cc1`: the inhibition is 2.33% in assay [1]; 4.28% in assay [2]; 5.04% in [3]; 3.15% in assay [4]; 9.2% in assay [5]; 3.85% in assay [6]. Further, the inhibition in assay [7] was 10.1%; in [8], 6.98%; in [9], 6.72%; in [10] it was -5.79%; in assay [11], 1.55%; in assay [12], 0.55%. Moreover, the inhibition in [13] was 5.25%; in assay [14] it was -1.7%; in [15], 2.37%; in [16], 2.97%; in [17], 4.59%; in assay [18], 3.34%. The inhibition in assay [19] is -3.97%; in [20] it was 2.29%.
Turning to `CC1=C(C(=O)Nc2ccc3[nH]ncc3c2)C(c2ccc(Cl)c(Cl)c2)CC(=O)N1` (stereo not given), the inhibition amounted to 1.24% in assay [1]; 1.63% in [2]; 2.35% in [3]; 0.69% in assay [4]; 8.25% in assay [5]; 0.22% in assay [6]. For the same molecule, the inhibition was 20.4% in assay [7]; 2.17% in assay [8]; 14.1% in [9]; 1.31% in [10]; 8.43% in [11]; 1.97% in assay [12]. The inhibition in assay [13] was 6.08%; in assay [14], 0.2%; in assay [15] it was 2.26%; in [16], 1.43%; in assay [17], 1.54%; in assay [18], -2.38%. Also, the inhibition in [19] is 3.29%; in assay [20], 1.69%.
For `Nc1nc(-c2ccc3c(c2)C(=Cc2cc(Br)c(O)c(Br)c2)C(=O)N3)cs1`, the inhibition in assay [1] is 3.05%; in assay [2], -2.93%; in assay [3], -3.65%; in assay [4], -5.75%; in assay [5], -1.36%; in assay [6], -1.12%. Further, the inhibition in [7] was 1.88%; in [8], -0.11%; in [9], 1.45%; in assay [10], -4.66%; in assay [11] it was 3.96%; in assay [12], -0.02%. Besides, the inhibition in assay [13] is 5.44%; in assay [14], -0.63%; in assay [15], 0.2%; in assay [16] it was -3.03%; in assay [17] it was 0.66%; in assay [18], -2.57%. The inhibition in [19] is 2.43%; in assay [20], -0.46%.
As to `COc1ccc2cc(-c3c(-c4ccncc4)nc(-c4ccc([S+](C)[O-])cc4)n3C)ccc2c1` (stereo not given), the inhibition in assay [1] stood at 3.19%; in assay [2], 2.73%; in assay [3] it was 3%; in assay [4] it was 0.66%; in assay [5], 17%; in assay [6], 3.38%. Moreover, the inhibition in assay [7] is 5.85%; in [8], 4.62%; in assay [9], 5.2%; in assay [10], 0.03%; in assay [11] it was 1.73%; in assay [12], 1.14%. Also, the inhibition in assay [13] is 6.14%; in assay [14], -2.5%; in [15] it was -1.05%; in assay [16] it was 1.98%; in assay [17] it was 1.93%; in assay [18], -0.4%. The inhibition in assay [19] is -4.84%; in assay [20], 0.64%.
For the molecule `NS(=O)(=O)c1cccc(-c2ccc3c(NC(=O)C4CC4)n[nH]c3c2)c1`, the inhibition in [1] was 3.76%; in assay [2] it was -3.2%; in assay [3], -4%; in [4] it was 0.33%; in assay [5], -2.92%; in [6] it was -1.77%. The inhibition in assay [7] was -1.15%; in assay [8] it was -0.12%; in assay [9], 0.44%; in [10] it was 0.21%; in [11], -0.5%; in assay [12], -1.55%. The inhibition in assay [13] is -0.19%; in assay [14], -1.03%; in assay [15] it was -0.85%; in assay [16], 0.61%; in [17], -0.59%; in [18], -3.17%. Moreover, the inhibition was 1.94% in [19] and -0.52% in assay [20].
